# Measured values: PubChem BioAssay (NCI)
# The panel holds about 83,000 compounds, 20% with a hit somewhere; the sample as a whole holds those more often.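 A percent growth of 40 corresponds to 60% growth inhibition; 0 means no net growth; -100 means all cells died. Active threshold: below 10.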 Unmarked numbers belong to inactive results. Activity calls are given as the source filed them.
# Key:
# Assay in all cases: NCI-60 one-dose screen, 48 h (100 = growth as untreated, 0 = no growth, -100 = all killed)
# Details in all cases: 10 µM unless noted
# RPMI-8226 leukemia = test system: RPMI-8226 leukemia
# OVCAR-8 ovarian = test system: OVCAR-8 ovarian
# OVCAR-5 ovarian = test system: OVCAR-5 ovarian
# OVCAR-4 ovarian = test system: OVCAR-4 ovarian
# SK-OV-3 ovarian = test system: SK-OV-3 ovarian
# IGROV1 ovarian = test system: IGROV1 ovarian
# OVCAR-3 ovarian = test system: OVCAR-3 ovarian
# HS 578T breast = test system: HS 578T breast
# NCI/ADR-RES ovarian = test system: NCI/ADR-RES ovarian
# T-47D breast = test system: T-47D breast
Structure (SMILES),growth (RPMI-8226 leukemia),growth (OVCAR-8 ovarian),growth (OVCAR-5 ovarian),growth (OVCAR-4 ovarian),growth (SK-OV-3 ovarian),growth (IGROV1 ovarian),growth (OVCAR-3 ovarian),growth (HS 578T breast),growth (NCI/ADR-RES ovarian),growth (T-47D breast)
Cc1c(-c2noc(-c3ccc([N+](=O)[O-])cc3)n2)no[n+]1[O-],93.3%,107%,104%,102%,111%,89.4%,94.4%,104%,96.2%,104%
O=C1c2cc(Br)ccc2Oc2cc([N+](=O)[O-])ccc2N1c1ccc(I)cc1F,104%,94.6%,97.7%,94.5%,115%,97.9%,109%,101%,99.6%,100%
O=C1c2ccccc2C(=O)c2c1ccc1[nH]c(CCl)nc21,-40.3% (active),20.1%,70.4%,-20.4% (active),37.6%,15.2%,-35.9% (active),18.2%,34.5%,-21.5% (active)
CCOc1ccc(Nc2ccnc3cc(Cl)ccc23)cc1,-14.1% (active),-1.07% (active),36%,16.5%,2.15% (active),,11.7%,29.3%,3.34% (active),1.44% (active)
Clc1ccc(Oc2ccc(Nc3ncnc4onc(-c5ccccc5)c34)cc2)c(Cl)c1,90.8%,97.7%,101%,81.5%,,94.5%,109%,99.5%,96.8%,83.5%
COc1ccc(C2NCCc3c2[nH]c2ccccc32)cc1CN1CCN(c2ccc(F)cc2)CC1 (centres undefined),-10% (active),24.6%,64.8%,65.3%,88.8%,,66.8%,92.2%,54.7%,54.6%
CC(=O)Nc1nc2c(s1)CCc1c-2cn(S(=O)(=O)c2ccccc2)c1-c1ccccc1,57.7%,79.7%,97.4%,84.3%,101%,,80.5%,91.3%,49.7%,49.3%
CC(=O)O[C@@H]1/C=C/C(=O)N[C@@H](C)CCC/C=C/[C@@H]2CCC[C@H]21,87.5%,99.4%,87.8%,109%,103%,,106%,133%,101%,98.6%
COc1ccc(Cn2c(Br)c3c(c2-c2cc(OC)c(OC)c(OC)c2)CCc2sc(NC(C)=O)nc2-3)cc1,53.5%,60.4%,96.8%,49.8%,35.5%,6.54% (active),-14.4% (active),24.6%,27.1%,37.2%
O=C(CN1C(=O)/C(=C\c2ccc(Cl)cc2)SC1=S)Nc1ncc(Cc2ccc(Cl)cc2)s1,102%,101%,104%,105%,104%,,108%,98.9%,104%,105%
